# Records with an inconclusive call do not appear. Entries that show only a call come without a potency. Activity calls are given as the source filed them. Calls come from the whole dose curve; as a rule, active = well fitted cell-killing curve with a large enough effect in the repeat runs; inconclusive = weak or mixed curves, or effect the other way; inactive = no such curve, though single readings can be large or run the other way. Where a SMILES comes first, the peptide text is derived from it. [ ]: non-standard residue; d: D form. pGlu = O=C1CC[C@@H](C(=O)O)N1
# Assay: Caspase-3/7 induction in CHO-K1 cells by small molecules, qHTS cell viability counter screen (AID 1346979); note: nearly all actives have a fitted effect of over 35% in size
# Conditions: CellTiter-Fluor fluorescence, 17 h; series mostly up to 92.4 µM
# Description: National Center for Advancing Translational Sciences [NCATS]
# NIH Chemical Genomics Center [NCGC]
# U.S. Environmental Protection Agency [EPA]
# National Institutes of Environmental Health Sciences [NIEHS]
# National Toxicology Program [NTP]
# U.S. Food and Drug Administration [FDA]
# Apoptosis is a process of programmed cell death and plays a central role in the development of multicellular organisms. It is a highly regulated process and induces cell death by activating caspases, which are the members of cysteine aspartic acid-specific protease (caspase) family. Caspases involved in apoptosis are classified by their mechanism of action as initiator caspases (caspase-2, -8, -9 and -10) and executioner caspases (caspase-3, -6, and -7). Inhibition of apoptosis results in number of cancers, autoimmune diseases, inflammatory diseases and viral infection. To identify small molecule compounds that induce apoptosis, a homogeneous, luminescent Caspase-Glo 3/7 assay was used. Wild type CHO-K1 cells were used to screen Tox21 libraries for identifying caspase-3/7 activity inducers. Also cytotoxicity of the compounds was tested in parallel by measuring the cell viability using CellTiter-Fluor assay system in the same wells.
# Tox21 Assay Protocol Summary:
# CHO-K1 cells were dispensed at 1,500 per well in 5uL of culture medium into white solid bottom 1536-well plates (Corning Life Sciences, Corning, NY) using a Multidrop Combi (Thermo Scientific, Waltham, MA) dispenser. The assay plates were incubated at 37 C and 5% CO2 for 5hr, and then 23nL of compounds dissolved in DMSO and positive control were transferred using a Pintool station (Wako, San Diego, CA). The assay plates were incubated at 37C and 5% CO2 for 17hr. For cytotoxicity read, after 16hr incubation at 37C, 1uL CellTiter-Fluor reagent (Promega Corporation, Madison, WI) was added to each well of the assay plates using Flying Reagent Dispenser (FRD, Aurora Discovery, San Diego, CA). After 1hr incubation at 37C and 5% CO2, the fluorescence signal was quantified using a ViewLux plate reader (PerkinElmer, Shelton, CT).
# Potency is the fitted concentration of half-maximal effect.
Compound,Potency,"activity change, negative = cytotoxicity"
O=C(O)CNC(=O)c1ccc(CO)o1,inactive,
Cc1ccc(C(=O)c2ccccc2)cc1,inactive,
CCO[Si](OCC)(OCC)c1ccccc1,inactive,
CCNS(=O)(=O)c1ccc(C)cc1,inactive,
CC1=NS(=O)(=O)c2cc(Cl)ccc2N1,inactive,
C[N+]1(CC2COC(c3ccccc3)(c3ccccc3)O2)CCCCC1 (stereo not given),,2.24% [at 19 µM] (inactive)
CN1CC(=O)N/C1=N/C(=O)Nc1cccc(Cl)c1,inactive,
CCNC(=O)[C@@H]1CCCN1C(=O)[C@H](CCCN=C(N)N)NC(=O)[C@H](CC(C)C)NC(=O)CNC(=O)[C@H](Cc1ccc(O)cc1)NC(=O)[C@H](CO)NC(=O)[C@H](Cc1c[nH]c2ccccc12)NC(=O)[C@H](Cc1cnc[nH]1)NC(=O)[C@@H]1CCC(=O)N1 ([pGlu]HWSYGLRP-NHEt),inactive,
CC(C)(C)c1ccc(-c2ccc(C(C)(C)C)cc2)cc1,inactive,
CC(=O)OCC(=O)[C@@]1(O)[C@H](C)C[C@H]2[C@@H]3CCC4=CC(=O)C=C[C@]4(C)[C@@]3(F)[C@@H](O)C[C@@]21C,inactive,
CC(C)c1ccc2ncccc2c1,inactive,
Cc1ncc([C@@H](CCCCCCc2ccc3c(n2)NCCC3)CC(=O)O)cn1,38.6 µM (active),
O=C1NC(=O)C2CC=CCC12 (stereo not given),inactive,
C=CC(C)(CCC=C(C)C)OC(=O)CC (stereo not given),inactive,
Cc1nc2ccc(CN(C)c3ccc(C(=O)N[C@@H](CCC(=O)O)C(=O)O)s3)cc2c(=O)[nH]1,inactive,
CN(C)C(=O)Oc1ccc[n+](C)c1,inactive,
NC(N)=NCCN1CCCCCCC1,,-1.24% [at 0.349 µM] (inactive)
CCCCOCCOC(=O)COc1cc(Cl)c(Cl)cc1Cl,inactive,
CC/C=C\CCOC(C)OCC (stereo not given),inactive,
CNCC(O)c1ccc(O)c(O)c1 (stereo not given),inactive,

Compound,Potency,"activity change, negative = cytotoxicity"
CCN(CC#N)c1cccc(C)c1,inactive,
Clc1cc(Cl)c(Cl)nc1Cl,inactive,
CO[Si](C)(OC)c1ccccc1,inactive,
C[N+](C)(CCOc1ccccc1)Cc1cccs1,inactive,
[O-][n+]1cccc(CO)c1,inactive,
CCCCOC(=O)CCC(C)=O,inactive,
CCCc1nn(C)c2c(=O)[nH]c(-c3cc(S(=O)(=O)N4CCN(C)CC4)ccc3OCC)nc12,inactive,
O=[N+]([O-])c1cncn1CCN1CCOCC1,inactive,
Cc1cc(C)c(N=Nc2c(O)c(S(=O)(=O)O)cc3cc(S(=O)(=O)O)ccc23)cc1C,,-8.22% [at 8.39 µM] (inactive)
CCN[C@@H]1C[C@H](N)[C@@H](OC2OC(CN)=CCC2N)[C@H](O)[C@H]1O[C@H]1OC[C@](C)(O)[C@H](NC)[C@H]1O (stereo not given in full),,2.16% [at 0.349 µM] (inactive)
O=C1c2ccccc2C(=O)c2cc(O)ccc21,inactive,
CO[C@@]1(NC(=O)CSC[C@@H](N)C(=O)O)C(=O)N2C(C(=O)O)=C(CSc3nnnn3C)CS[C@@H]21,inactive,
CC1=C(C/C=C(\C)CCC[C@H](C)CCC[C@H](C)CCCC(C)C)C(=O)c2ccccc2C1=O,inactive,
C[N+]1(C)CCCC(OC(=O)C(O)(c2ccccc2)c2ccccc2)C1 (stereo not given),inactive,
CCC(C)(CN(C)C)OC(=O)c1ccccc1 (stereo not given),inactive,
C[C@H]1[C@H](NC(=O)/C(=N/OC(C)(C)C(=O)O)c2csc(N)n2)C(=O)N1S(=O)(=O)O (stereo in doubt),inactive,
C=C(C)C(=O)OCCOCCOCCOCCOC(=O)C(=C)C,inactive,
Cc1ccc(C(=O)c2ccc(CC(=O)O)n2C)cc1,inactive,
CCCCCCCCCCCCSC,inactive,
O=S(=O)(O)c1cccc2c(S(=O)(=O)O)cccc12,inactive,

# Source: PubChem BioAssay (Tox21)
